Test in all cases: DAPPL (digital affinity profiling via proximity ligation, sequencing); 10 mM Tris-HCl pH 7.5, 50 mM NaCl, 1 mM DTT, 4% glycerol, room temperature, 30 min; GST-TFs on glutathione beads, 16-mer random dsDNA library, 0.1% formaldehyde crosslink after washing; high values mean tight binding
Holding throughout (conditions): protein: recombinant; tags: N-terminal GST; dsDNA, one strand shown

Assay [1] has as its target T1, ELK1 (Homo sapiens, UniProt P19419 1-428).
T1 sequence: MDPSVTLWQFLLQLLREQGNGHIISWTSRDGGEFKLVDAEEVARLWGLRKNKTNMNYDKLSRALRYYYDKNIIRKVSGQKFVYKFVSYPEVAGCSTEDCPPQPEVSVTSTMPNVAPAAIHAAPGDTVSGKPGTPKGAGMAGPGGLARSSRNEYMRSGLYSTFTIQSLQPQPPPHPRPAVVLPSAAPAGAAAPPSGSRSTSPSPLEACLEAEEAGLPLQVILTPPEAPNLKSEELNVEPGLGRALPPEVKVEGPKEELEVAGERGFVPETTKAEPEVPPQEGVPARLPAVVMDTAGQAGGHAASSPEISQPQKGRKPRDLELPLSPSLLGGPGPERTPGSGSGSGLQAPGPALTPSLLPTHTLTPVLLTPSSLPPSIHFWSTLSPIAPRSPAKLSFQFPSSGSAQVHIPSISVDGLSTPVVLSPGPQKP
Summed up:
(§1)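 The binding signal reported is, for every hexamer, its read frequency for a factor over its read frequency for the tag-only sample. Reads came from pools of yeast-expressed, GST-fused human transcription factors on glutathione beads, barcoded with DNA and mixed with that sample, which were incubated with 200 nmole of a random double-stranded 16-mer DNA library in Tris/NaCl/DTT/glycerol buffer at room temperature for 30 min. After washing, the pools were crosslinked with 0.1% formaldehyde, proximity-ligated with BsaI/T4 ligase for 1 h at 37 °C, PCR-amplified and sequenced on an Illumina NextSeq500.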

Assay [2] deals with T2, GABPA (Homo sapiens, UniProt Q06546 1-454).
T2 sequence: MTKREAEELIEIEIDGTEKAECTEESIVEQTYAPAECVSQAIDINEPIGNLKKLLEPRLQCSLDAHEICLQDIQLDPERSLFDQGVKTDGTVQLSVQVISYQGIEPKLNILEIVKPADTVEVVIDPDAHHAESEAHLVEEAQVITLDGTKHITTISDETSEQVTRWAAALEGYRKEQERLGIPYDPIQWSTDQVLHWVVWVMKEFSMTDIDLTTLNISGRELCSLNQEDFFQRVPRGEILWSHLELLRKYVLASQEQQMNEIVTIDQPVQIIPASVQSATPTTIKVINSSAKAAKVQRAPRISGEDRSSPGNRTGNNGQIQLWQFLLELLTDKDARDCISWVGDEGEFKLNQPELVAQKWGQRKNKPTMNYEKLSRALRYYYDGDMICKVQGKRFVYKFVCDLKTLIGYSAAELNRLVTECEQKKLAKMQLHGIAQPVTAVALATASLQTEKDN
In short, it runs like this:
as §1

The target of assay [3] is T3, ERG (Homo sapiens, UniProt P11308 1-479).
T3 sequence: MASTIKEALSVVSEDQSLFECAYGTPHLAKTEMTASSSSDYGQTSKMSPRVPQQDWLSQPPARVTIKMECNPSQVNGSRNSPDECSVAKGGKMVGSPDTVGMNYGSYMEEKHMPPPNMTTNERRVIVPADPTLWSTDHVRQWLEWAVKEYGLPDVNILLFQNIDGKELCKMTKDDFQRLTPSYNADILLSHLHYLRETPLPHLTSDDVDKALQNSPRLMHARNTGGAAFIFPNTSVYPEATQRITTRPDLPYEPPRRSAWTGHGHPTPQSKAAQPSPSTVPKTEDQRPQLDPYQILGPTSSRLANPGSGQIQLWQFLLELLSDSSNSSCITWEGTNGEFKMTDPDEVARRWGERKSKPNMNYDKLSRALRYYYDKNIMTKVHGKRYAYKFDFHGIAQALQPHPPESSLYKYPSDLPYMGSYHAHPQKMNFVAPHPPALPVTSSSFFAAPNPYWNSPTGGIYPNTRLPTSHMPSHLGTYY
In short, it runs like this: as §1

The target of assay [4] is ELF1 (Homo sapiens, UniProt P32519 1-619). Summed up: as §1
Assay [5] concerns the target T4, EHF (Homo sapiens, UniProt Q9NZC4 1-300).
T4 sequence: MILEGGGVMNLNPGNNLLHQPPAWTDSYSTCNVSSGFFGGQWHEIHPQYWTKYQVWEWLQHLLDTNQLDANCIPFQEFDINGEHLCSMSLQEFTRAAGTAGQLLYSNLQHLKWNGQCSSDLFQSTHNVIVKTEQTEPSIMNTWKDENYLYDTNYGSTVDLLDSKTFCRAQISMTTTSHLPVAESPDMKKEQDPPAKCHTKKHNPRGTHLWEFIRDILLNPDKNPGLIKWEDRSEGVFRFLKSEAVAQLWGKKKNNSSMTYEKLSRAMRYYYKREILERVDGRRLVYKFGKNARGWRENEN
In short, it runs like this: as §1

For assay [6], the target named is SPIB (Homo sapiens, UniProt Q01892 1-262). Summed up:
as §1

Assay [7] deals with T5, FEV (Homo sapiens, UniProt Q99581 1-238).
T5 sequence: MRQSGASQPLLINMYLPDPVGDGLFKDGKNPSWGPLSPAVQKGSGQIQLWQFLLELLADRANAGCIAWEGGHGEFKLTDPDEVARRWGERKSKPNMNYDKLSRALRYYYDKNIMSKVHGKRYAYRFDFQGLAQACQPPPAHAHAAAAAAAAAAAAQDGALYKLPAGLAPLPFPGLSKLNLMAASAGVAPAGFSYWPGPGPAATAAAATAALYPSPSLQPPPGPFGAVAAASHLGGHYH
Summed up: as §1

Assay [8] addresses ETV5 (Homo sapiens, UniProt P41161 1-510). In short, it runs like this: as §1
Assay [9] addresses ELF4 (Homo sapiens, UniProt Q99607 1-663). Summed up: as §1
In assay [10] the target is T6, ELK4 (Homo sapiens, UniProt P28324-2 1-405).
T6 sequence: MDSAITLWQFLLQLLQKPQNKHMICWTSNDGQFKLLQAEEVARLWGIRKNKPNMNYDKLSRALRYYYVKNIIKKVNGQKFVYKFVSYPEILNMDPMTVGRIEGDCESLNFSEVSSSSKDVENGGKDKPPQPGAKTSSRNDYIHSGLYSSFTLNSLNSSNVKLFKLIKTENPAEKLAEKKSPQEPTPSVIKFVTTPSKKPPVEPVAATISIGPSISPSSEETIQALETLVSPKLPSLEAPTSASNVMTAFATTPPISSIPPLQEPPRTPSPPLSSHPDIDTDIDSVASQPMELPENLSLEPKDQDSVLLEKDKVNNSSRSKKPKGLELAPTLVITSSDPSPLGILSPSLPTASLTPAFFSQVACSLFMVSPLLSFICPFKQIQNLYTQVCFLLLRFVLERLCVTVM
In short, it runs like this:
as §1

SPIB, sequence (Q01892 whole entry): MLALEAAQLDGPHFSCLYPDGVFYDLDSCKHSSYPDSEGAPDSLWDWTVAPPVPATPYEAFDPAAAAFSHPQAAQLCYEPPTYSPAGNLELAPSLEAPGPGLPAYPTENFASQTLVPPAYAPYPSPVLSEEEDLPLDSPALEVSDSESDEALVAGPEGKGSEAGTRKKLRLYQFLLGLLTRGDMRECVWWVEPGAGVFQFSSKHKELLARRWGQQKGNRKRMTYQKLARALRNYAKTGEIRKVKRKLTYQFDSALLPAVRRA
ELF1, sequence (P32519 whole entry): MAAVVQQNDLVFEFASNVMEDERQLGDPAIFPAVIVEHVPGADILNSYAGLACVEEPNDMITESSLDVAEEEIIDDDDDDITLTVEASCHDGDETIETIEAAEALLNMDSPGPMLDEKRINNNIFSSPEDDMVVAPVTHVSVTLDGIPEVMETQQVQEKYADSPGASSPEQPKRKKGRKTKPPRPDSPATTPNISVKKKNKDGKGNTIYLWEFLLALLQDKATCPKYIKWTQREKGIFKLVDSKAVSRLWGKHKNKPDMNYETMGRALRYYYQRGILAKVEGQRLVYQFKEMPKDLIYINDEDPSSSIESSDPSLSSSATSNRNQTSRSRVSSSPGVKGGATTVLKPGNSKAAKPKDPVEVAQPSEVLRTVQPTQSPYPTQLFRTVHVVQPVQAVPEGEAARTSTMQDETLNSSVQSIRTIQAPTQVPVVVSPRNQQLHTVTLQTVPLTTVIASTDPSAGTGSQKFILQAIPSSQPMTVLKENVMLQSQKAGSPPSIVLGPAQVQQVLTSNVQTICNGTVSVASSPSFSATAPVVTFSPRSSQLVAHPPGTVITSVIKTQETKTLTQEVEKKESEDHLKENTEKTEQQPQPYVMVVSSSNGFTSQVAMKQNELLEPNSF
ELF4, sequence (Q99607 whole entry): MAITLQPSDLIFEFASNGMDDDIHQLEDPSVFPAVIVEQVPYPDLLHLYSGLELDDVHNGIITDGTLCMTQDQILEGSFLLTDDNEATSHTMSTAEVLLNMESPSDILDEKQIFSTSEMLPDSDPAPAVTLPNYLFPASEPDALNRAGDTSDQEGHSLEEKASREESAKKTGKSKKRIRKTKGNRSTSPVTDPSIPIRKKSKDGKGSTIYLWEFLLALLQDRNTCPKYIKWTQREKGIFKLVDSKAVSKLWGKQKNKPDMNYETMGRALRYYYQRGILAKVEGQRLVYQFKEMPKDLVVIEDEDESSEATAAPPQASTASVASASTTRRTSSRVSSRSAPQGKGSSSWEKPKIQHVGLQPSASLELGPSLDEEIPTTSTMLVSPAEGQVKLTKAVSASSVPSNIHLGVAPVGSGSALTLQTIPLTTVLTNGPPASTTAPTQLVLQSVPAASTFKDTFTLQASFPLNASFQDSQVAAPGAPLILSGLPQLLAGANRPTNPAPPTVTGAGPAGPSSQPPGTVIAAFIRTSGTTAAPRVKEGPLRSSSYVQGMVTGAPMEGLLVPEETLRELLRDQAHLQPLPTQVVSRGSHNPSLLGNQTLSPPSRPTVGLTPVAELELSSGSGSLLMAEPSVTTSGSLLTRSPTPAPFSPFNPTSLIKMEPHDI
ETV5, sequence (P41161 whole entry): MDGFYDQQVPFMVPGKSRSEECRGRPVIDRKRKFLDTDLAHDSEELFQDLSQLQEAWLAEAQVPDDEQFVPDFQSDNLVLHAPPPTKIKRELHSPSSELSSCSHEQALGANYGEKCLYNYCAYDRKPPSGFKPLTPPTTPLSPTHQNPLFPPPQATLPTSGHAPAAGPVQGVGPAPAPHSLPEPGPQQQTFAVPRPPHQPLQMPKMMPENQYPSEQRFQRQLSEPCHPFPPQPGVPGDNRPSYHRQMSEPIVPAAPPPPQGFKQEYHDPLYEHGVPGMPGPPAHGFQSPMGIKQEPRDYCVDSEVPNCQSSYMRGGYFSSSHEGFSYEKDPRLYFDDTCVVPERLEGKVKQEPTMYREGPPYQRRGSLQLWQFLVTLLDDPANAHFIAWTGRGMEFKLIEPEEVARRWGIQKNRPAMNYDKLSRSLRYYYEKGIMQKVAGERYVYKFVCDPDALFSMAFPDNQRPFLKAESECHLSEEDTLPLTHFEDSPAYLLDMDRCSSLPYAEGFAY

In the case of AAGATC, the binding signal in assay [1] was 1.07 fold enrichment (6-mer frequency, TF over GST control); in assay [2], 1.08 fold enrichment (6-mer frequency, TF over GST control); in assay [3] it was 1.07 fold enrichment (6-mer frequency, TF over GST control); in assay [4], 1.05 fold enrichment (6-mer frequency, TF over GST control); in assay [5], 1.04 fold enrichment (6-mer frequency, TF over GST control); in [6] it was 1.13 fold enrichment (6-mer frequency, TF over GST control). For the same sequence, the binding signal in [7] was 1.03 fold enrichment (6-mer frequency, TF over GST control); in assay [8] it was 1.03 fold enrichment (6-mer frequency, TF over GST control); in assay [9] it was 1.03 fold enrichment (6-mer frequency, TF over GST control); in assay [10], 1.01 fold enrichment (6-mer frequency, TF over GST control).
